In paper doi:10.1101/2024.03.05.583629:

molecular target: pT7_6His-AlfaTag-HOXD13 (human, UniProt P35453 263-343); assay: PADIT-seq; details: dsDNA, one strand shown
Sequence (P35453 263-343): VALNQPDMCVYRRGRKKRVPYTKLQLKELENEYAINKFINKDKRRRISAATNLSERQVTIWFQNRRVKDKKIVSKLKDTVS

| Sequence | binding signal |
| --- | --- |
| CTCGAGGATATCAAGATCTGGCCTCGGCCGCCCAAAGGGAACCTCTAGCTAGCCGACTCACTATAGGGATAATCGCCCTGAGCAAAGACC | -0.802 ± 0.123 log2FC |
| CTCGAGGATATCAAGATCTGGCCTCGGCCGAATAAAAGGAACCTCTAGCTAGCCGACTCACTATAGGGATAATCGCCCTGAGCAAAGACC | 1.27 ± 0.0923 log2FC |
| CTCGAGGATATCAAGATCTGGCCTCGGCTATGTAAAAGGAACCTCTAGCTAGCCGACTCACTATAGGGATAATCGCCCTGAGCAAAGACC | 1.05 ± 0.102 log2FC |
| CTCGAGGATATCAAGATCTGGCCTCGGCGTTTTATTAGGAACCTCTAGCTAGCCGACTCACTATAGGGATAATCGCCCTGAGCAAAGACC | 3.19 ± 0.0762 log2FC |
| CTCGAGGATATCAAGATCTGGCCTCGGCTTTTTACAAGGAACCTCTAGCTAGCCGACTCACTATAGGGATAATCGCCCTGAGCAAAGACC | 3.28 ± 0.0787 log2FC |
| CTCGAGGATATCAAGATCTGGCCTCGGCACAATAAAAGGAACCTCTAGCTAGCCGACTCACTATAGGGATAATCGCCCTGAGCAAAGACC | 2.72 ± 0.0742 log2FC |
| CTCGAGGATATCAAGATCTGGCCTCGGCTTTTTAAAAGGAACCTCTAGCTAGCCGACTCACTATAGGGATAATCGCCCTGAGCAAAGACC | 2.52 ± 0.0678 log2FC |
| CTCGAGGATATCAAGATCTGGCCTCGGCCGCCCATTCGGAACCTCTAGCTAGCCGACTCACTATAGGGATAATCGCCCTGAGCAAAGACC | -0.894 ± 0.121 log2FC |
| CTCGAGGATATCAAGATCTGGCCTCGGCATTTTATCCGGAACCTCTAGCTAGCCGACTCACTATAGGGATAATCGCCCTGAGCAAAGACC | 1.17 ± 0.0736 log2FC |
| CTCGAGGATATCAAGATCTGGCCTCGGCCTCCTAAAAGGAACCTCTAGCTAGCCGACTCACTATAGGGATAATCGCCCTGAGCAAAGACC | 0.715 ± 0.108 log2FC |
| CTCGAGGATATCAAGATCTGGCCTCGGCCGCATACGCGGAACCTCTAGCTAGCCGACTCACTATAGGGATAATCGCCCTGAGCAAAGACC | -1.09 ± 0.122 log2FC |
| CTCGAGGATATCAAGATCTGGCCTCGGCGGTGTAAAAGGAACCTCTAGCTAGCCGACTCACTATAGGGATAATCGCCCTGAGCAAAGACC | 0.668 ± 0.0814 log2FC |
